# Laboratory results as given in PMC7862700, “An all-to-all approach to the identification of sequence-specific readers for epigenetic DNA modifications on cytosine”.
# What was measured:
# Experiment in all cases: DAPPL (digital affinity profiling via proximity ligation, sequencing); 10 mM Tris-HCl pH 7.5, 50 mM NaCl, 1 mM DTT, 4% glycerol, room temperature, 30 min; GST-TFs on glutathione beads, 16-mer random dsDNA library, 0.1% formaldehyde crosslink after washing; high values mean tight binding
# FEV = target: T1, FEV (Homo sapiens, UniProt Q99581 1-238); conditions: protein: recombinant; tags: N-terminal GST; dsDNA, one strand shown
# T1 sequence: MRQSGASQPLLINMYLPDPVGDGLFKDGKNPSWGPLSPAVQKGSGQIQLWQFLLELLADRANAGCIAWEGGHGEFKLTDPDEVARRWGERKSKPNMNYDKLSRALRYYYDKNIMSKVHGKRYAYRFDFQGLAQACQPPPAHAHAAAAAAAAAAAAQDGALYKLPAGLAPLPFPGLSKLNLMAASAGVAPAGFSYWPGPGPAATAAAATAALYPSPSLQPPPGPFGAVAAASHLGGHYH
# Summary of the method: (§1)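 Pools of DNA-barcoded human transcription factors, expressed in yeast as GST fusions on glutathione beads and combined with a tag-only sample, were incubated with 200 nmole of a 16-mer random double-stranded DNA library. Incubation took 30 min at room temperature in Tris/NaCl/DTT/glycerol buffer and was followed by washing, 0.1% formaldehyde crosslinking, proximity ligation (BsaI/T4 ligase, 1 h, 37 °C), PCR amplification and sequencing on an Illumina NextSeq500. Binding signal is the ratio of a hexamer's read frequency for a factor to its frequency for the tag-only sample.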
# ETV5 = ETV5 (Homo sapiens, UniProt P41161 1-510); conditions: protein: recombinant; tags: N-terminal GST; dsDNA, one strand shown
# Summary of the method: as §1
# HSF1 = HSF1 (Homo sapiens, UniProt Q00613 1-529); conditions: protein: recombinant; tags: N-terminal GST; chain copies: 3; dsDNA, one strand shown
# Summary of the method: as §1
# SPIC = target: T2, SPIC (Homo sapiens, UniProt Q8N5J4 1-248); conditions: protein: recombinant; tags: N-terminal GST; dsDNA, one strand shown
# T2 sequence: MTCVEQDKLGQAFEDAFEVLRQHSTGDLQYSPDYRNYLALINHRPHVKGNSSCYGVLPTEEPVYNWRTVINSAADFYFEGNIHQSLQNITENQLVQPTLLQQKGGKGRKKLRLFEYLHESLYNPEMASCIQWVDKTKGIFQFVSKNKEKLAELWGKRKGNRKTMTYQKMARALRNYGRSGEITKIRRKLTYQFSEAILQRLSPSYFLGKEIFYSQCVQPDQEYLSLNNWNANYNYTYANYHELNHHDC
# Summary of the method: as §1
# ELF4 = ELF4 (Homo sapiens, UniProt Q99607 1-663); conditions: protein: recombinant; tags: N-terminal GST; dsDNA, one strand shown
# Summary of the method: as §1
# ELK4 = target: T3, ELK4 (Homo sapiens, UniProt P28324-2 1-405); conditions: protein: recombinant; tags: N-terminal GST; dsDNA, one strand shown
# T3 sequence: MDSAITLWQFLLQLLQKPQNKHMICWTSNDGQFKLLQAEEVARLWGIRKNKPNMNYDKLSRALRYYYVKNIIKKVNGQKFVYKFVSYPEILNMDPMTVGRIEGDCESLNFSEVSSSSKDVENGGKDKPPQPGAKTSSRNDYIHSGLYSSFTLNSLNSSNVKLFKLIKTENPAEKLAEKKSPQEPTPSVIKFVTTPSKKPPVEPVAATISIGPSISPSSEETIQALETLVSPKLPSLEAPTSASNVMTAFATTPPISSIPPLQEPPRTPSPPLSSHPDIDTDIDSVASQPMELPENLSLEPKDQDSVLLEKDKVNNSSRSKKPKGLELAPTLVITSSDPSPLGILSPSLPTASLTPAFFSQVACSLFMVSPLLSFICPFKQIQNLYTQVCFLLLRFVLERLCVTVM
# Summary of the method: as §1
# ETV2 = target: T4, ETV2 (Homo sapiens, UniProt O00321 1-342); conditions: protein: recombinant; tags: N-terminal GST; dsDNA, one strand shown
# T4 sequence: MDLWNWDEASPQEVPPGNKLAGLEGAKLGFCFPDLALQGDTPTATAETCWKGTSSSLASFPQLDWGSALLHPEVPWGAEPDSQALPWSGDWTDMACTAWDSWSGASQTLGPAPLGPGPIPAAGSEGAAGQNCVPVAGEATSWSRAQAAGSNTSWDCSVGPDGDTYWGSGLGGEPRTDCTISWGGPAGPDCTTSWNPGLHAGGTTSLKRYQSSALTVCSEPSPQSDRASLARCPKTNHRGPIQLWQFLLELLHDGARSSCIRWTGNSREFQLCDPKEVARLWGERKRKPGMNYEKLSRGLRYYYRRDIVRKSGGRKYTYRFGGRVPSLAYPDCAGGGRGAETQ
# Summary of the method: as §1
# ELF3 = target: T5, ELF3 (Homo sapiens, UniProt P78545 1-371); conditions: protein: recombinant; tags: N-terminal GST; dsDNA, one strand shown
# T5 sequence: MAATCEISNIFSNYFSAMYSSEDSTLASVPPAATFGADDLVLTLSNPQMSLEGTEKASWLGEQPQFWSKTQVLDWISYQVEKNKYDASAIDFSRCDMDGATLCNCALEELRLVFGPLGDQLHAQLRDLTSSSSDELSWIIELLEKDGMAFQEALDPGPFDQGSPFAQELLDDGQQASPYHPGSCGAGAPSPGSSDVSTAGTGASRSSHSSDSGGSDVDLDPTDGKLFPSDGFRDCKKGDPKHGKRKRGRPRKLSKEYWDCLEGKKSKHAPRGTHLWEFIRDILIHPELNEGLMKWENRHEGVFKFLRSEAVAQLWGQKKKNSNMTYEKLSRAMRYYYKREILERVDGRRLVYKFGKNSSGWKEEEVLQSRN
# Summary of the method: as §1
# CRX = CRX (Homo sapiens, UniProt O43186 1-299); conditions: protein: recombinant; tags: N-terminal GST; dsDNA, one strand shown
# Summary of the method: as §1
# Sequence of CRX (O43186 whole entry): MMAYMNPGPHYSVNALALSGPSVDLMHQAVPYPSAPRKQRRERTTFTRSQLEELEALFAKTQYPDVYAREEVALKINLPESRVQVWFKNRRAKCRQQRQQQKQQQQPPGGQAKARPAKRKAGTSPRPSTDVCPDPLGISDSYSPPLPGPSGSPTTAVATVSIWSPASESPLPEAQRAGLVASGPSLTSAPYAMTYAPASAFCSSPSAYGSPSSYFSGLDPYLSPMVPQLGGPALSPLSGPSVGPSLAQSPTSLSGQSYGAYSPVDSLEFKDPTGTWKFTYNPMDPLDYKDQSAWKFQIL
# Sequence of HSF1 (Q00613 whole entry): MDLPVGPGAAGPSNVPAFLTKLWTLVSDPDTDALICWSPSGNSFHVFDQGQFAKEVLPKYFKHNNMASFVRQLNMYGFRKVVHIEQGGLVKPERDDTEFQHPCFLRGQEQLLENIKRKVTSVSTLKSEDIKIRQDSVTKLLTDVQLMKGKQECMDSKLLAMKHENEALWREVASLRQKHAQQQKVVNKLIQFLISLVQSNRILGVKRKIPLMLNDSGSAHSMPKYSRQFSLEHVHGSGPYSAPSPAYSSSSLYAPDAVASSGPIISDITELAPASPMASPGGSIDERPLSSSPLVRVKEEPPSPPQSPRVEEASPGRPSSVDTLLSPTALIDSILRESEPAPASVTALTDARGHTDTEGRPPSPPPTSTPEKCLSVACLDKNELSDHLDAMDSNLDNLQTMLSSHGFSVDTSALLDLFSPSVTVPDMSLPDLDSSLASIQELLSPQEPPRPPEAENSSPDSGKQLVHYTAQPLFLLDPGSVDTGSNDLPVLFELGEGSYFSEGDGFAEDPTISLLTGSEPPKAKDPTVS
# Sequence of ETV5 (P41161 whole entry): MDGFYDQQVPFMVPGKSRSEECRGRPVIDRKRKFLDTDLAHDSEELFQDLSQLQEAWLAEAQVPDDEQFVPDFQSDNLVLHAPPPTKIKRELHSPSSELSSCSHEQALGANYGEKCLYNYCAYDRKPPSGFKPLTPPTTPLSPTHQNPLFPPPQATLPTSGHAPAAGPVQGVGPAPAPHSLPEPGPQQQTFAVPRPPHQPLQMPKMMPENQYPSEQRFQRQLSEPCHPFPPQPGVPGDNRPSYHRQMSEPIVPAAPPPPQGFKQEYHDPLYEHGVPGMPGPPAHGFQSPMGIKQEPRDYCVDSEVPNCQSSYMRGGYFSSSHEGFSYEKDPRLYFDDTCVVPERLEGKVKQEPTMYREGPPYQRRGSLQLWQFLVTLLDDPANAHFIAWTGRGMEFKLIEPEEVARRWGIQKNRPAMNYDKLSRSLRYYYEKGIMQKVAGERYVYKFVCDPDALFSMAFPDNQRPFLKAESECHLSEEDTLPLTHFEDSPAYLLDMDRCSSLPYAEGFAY
# Sequence of ELF4 (Q99607 whole entry): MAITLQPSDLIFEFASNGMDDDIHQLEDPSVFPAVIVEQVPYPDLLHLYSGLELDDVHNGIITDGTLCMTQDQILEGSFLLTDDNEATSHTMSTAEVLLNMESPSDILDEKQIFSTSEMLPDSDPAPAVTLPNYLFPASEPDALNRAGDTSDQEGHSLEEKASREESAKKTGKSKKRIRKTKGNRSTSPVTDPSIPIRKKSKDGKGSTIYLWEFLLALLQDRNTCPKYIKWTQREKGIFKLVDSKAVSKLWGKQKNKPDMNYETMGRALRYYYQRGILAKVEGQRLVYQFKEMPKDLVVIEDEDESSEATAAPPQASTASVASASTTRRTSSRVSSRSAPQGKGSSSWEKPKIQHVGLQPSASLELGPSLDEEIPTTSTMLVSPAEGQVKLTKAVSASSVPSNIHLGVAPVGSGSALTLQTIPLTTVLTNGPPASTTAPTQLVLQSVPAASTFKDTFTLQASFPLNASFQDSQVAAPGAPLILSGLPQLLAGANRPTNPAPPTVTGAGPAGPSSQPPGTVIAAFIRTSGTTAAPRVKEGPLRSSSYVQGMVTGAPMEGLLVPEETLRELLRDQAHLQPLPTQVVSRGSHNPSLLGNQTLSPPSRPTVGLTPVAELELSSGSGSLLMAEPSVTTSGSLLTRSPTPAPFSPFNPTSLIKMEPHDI
sequence,measurement,setting,value
GGCTTC,binding signal,FEV,"1.77 fold enrichment (6-mer frequency, TF over GST control)"
same,binding signal,ETV5,"1.69 fold enrichment (6-mer frequency, TF over GST control)"
same,binding signal,HSF1,"1.45 fold enrichment (6-mer frequency, TF over GST control)"
same,binding signal,SPIC,"1.6 fold enrichment (6-mer frequency, TF over GST control)"
same,binding signal,ELF4,"1.55 fold enrichment (6-mer frequency, TF over GST control)"
same,binding signal,ELK4,"1.44 fold enrichment (6-mer frequency, TF over GST control)"
same,binding signal,ETV2,"1.76 fold enrichment (6-mer frequency, TF over GST control)"
same,binding signal,ELF3,"1.64 fold enrichment (6-mer frequency, TF over GST control)"
same,binding signal,CRX,"1.25 fold enrichment (6-mer frequency, TF over GST control)"
